Assay outcomes as filed in PubChem.
Pf Dd2 inh: Plasmodium falciparum Dd2 growth inhibition. P. falciparum Dd2 growth, SYBR Green, 72 h. Potency, µM (top dose mostly 28.9 µM), inactives show at the top dose activity, negative = inhibition, actives largely listed as inhibitors. 120,000 tested, 4.3% active. AID 1347417; active = well fitted inhibition curve with a large enough effect;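 note: plate controls were DMSO vehicle for no effect and reference drug for full effect; nearly all actives have a fitted effect of over 65% in size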
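Readout: SYBR Green fluorescence, 485 nm excitation, 535 nm emission, after ~16 h lysis at 37C. Before that, Dd2-infected red cells (2.5% hematocrit) grew 72 h with compound, 29 uM top final concentration.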
Active calls of the source: *; i = inactive; [ ] = dose if it differs, or a comment. This is one part of a sample in which hits are shown more often than they occur. Potency is the fitted concentration of half-maximal effect.

SMILES	Pf Dd2 inh
O=C(c1ccc2ncccc2c1)N1CCC2(CC1)CC(CO)N(C(=O)c1ccccc1)C2 (stereo not given)	-16%
COc1ccc(-n2ncc(C(=O)NCCN3CCOCC3)c2C2CCN(C(=O)OC(C)(C)C)CC2)cc1	-9%
O=C(CN1C(=O)NC(c2ccccc2Cl)C2=C1COC2=O)Nc1ccc(C(F)(F)F)cc1 (stereo not given)	-12%
CCc1nc2c(c(-c3ccc(OC)cc3)n1)CN(C(=O)c1ccc(C(F)(F)F)cc1)CC2	7%
COCc1cn(C[C@H]2C[C@@H](NC(=O)c3cc(C)n(C)n3)[C@H](O)[C@@H]2O)nn1	21%
CNC(=O)[C@@H]1C[C@H](Oc2cccnc2)CN1C(=O)c1ccc(Cc2c(C)noc2C)o1	21%
Cc1cn2nc(C(=O)NCc3cccc(Cl)c3)cc2c(=O)[nH]1	8%
CCCN1CCCCC12Cc1ccccc1CN(C(=O)CCCC(=O)O)C2 (stereo not given)	5%
NCCC1CCN(C(=O)Nc2ccccc2)CC1	1%
Cc1ccc(C(=O)NC[C@H]2C[C@@H]3CCN2C[C@@H]3c2cc(-c3cccs3)nc(C)n2)cc1	7.1µM*
O=C(c1ccc(Cl)cc1)N1CC2(CCN(Cc3c[nH]c4ccccc34)CC2)Cc2ccccc21	2.5µM*
CC(C)NC(=O)N(C1CC1)C1CCOC2(CCN(C(=O)Cc3ccccc3)CC2)C1 (stereo not given)	i
O=C(c1ccc(C(F)(F)F)cc1)N1CCCC2(C1)C(=NC1CCCCC1)NC(=O)N2c1cc(F)cc(F)c1 (stereo not given)	41%
NCCc1ccc(CN2CCC(Oc3ncccn3)CC2)cc1	-8%
COc1ccc(CCC(=O)N2[C@H]3CC[C@@H]2c2cnc(-c4ccccc4)nc2C3)cc1	-27%
COCCC1(C(=O)O)CCCN(CCN2CCCC2=O)C1 (stereo not given)	-9%
CC(C)(C)NC(=O)N1CCC(OC2CCN(S(C)(=O)=O)CC2)CC1	7%
O=C(c1cn2c(n1)CNCC2)N1C[C@H](c2ccccc2)[C@@H]2[C@H]1C1CCN2CC1	0%
COc1cc2c(cc1Oc1ccccc1)NC(=O)C21CCN(c2ncc(F)cn2)CC1	4.5µM*
COc1ccccc1NC(=O)c1cc2c(n1C)CCN(Cc1ccc(F)cc1)C2	-10%
CCOc1ccc(S(=O)(=O)Nc2nc3ccccc3nc2Nc2ccc(OC)cc2)cc1	-5%
CCCNC(=O)N1CCC(O)(c2csc(CN3CCN(C)CC3)n2)CC1	i
Cc1cc(CNC(=O)c2ccc3c(c2)n(CC2CC2)c(=O)n3C2CCCCC2)on1	i
COCC1CN(C(C)=O)CC12CCN(Cc1c[nH]c3ccccc13)CC2 (stereo not given)	-6%
CC1=C[C@@H](CN2CCC[C@H]2CO)[C@H](C(C)C)C[C@H]1Cc1nnc(-c2cncn2C)o1	-33%[44.1 µM]
SMILES	Pf Dd2 inh
O=C(c1nccc2ccccc12)N1CCC2(CC1)NCCc1c2[nH]c2ccccc12	4µM*
Cc1nc2c(-c3ccccc3)c(C)[nH]n2c(=O)c1Cc1ccc(Br)cc1	7.9µM*
COc1ccc(N2CCN(Cc3cc(=O)oc4ccc(OC)cc34)CC2)cc1	-13%
CC(C)(C)CN1CCC2(CC1)CN[S+](=O)([O-])c1cccnc1O2	8.9µM*
Cc1sc(NC(=O)COc2ccc(C(C)(C)C)cc2)c(C(=O)OC(C)C)c1C	28%
CC(C)CC(=O)Nc1ccc2nc(SCC(=O)N3CCOCC3)sc2c1	-13%
Cc1ccc(NC(=O)CSc2nc3ccccc3c3nc(CCn4cncc4C)nn23)c(C)c1	8%
Cc1ccc(N2CCC3(CCCN3Cc3ccc4nsnc4c3)CC2)nn1	13µM*
COc1ccc(CNC(=O)CC[C@]23CC[C@](C)(O)C[C@H]2C(C)(C)C[C@@H]3NCc2ccccn2)cc1	7.9µM*
CCCOc1ccc(/C=C/C(=O)Nc2sc3c(c2C(=O)OCC)CCC(C)C3)cc1OC (stereo not given)	43%
CCOC(=O)c1sc(NC(=O)C2c3ccccc3Oc3ccccc32)c(C#N)c1C	-18%
CC1CCCN(c2ncnc3c2CN(c2ccc(Cl)cc2)C(=O)CN3C)C1 (stereo not given)	10µM*
CCc1cc(NCCNC(=O)c2ccccc2Cl)n2nccc2n1	4%
COCCN1C(=O)[C@H]2CN(Cc3ccc(OC)c(OC)c3Cl)C[C@H]2C1=O	-23%
O=C(Cc1cccs1)Nc1ccc2c(c1)CN(Cc1ccccc1F)C(=O)CO2	i
CN1CCN(Cc2cccc(OC(F)F)c2)CC1CCO (stereo not given)	-19%
COc1ccc(Cn2c(=O)[nH]c3cc(C(=O)N4CCN(c5ccccc5)CC4)ccc3c2=O)cc1	3%
Cc1nn(-c2ccccc2)c(Oc2ccccc2F)c1CCC(=O)NCc1ccco1	7.9µM*
CCNC(=O)N1CCOc2ccc(CN3CCc4ccccc4C3)cc2C1	i
COCCn1c(=O)[nH]c2cc(C(=O)N3CCN(c4ccccc4)CC3)ccc2c1=O	-5%
CN(C)c1ncnc2sc3c(c12)CCN(Cc1ccncc1)C3	i
CN(C)C(=O)C1CN(C(=O)c2ccccc2Br)CC12CCOCC2 (stereo not given)	18%
COc1cccc(CCC(=O)N2CCCC(Nc3ccc(F)cc3)C2)c1 (stereo not given)	-11%
CC(C)CCN1CCC(N2CCN(S(=O)(=O)c3ccc4c(c3)CCC4)CC2)C1=O (stereo not given)	7.1µM*
O=C(O)CCC(=O)N1CCN(C2CCNCC2)C(=O)C1	11%
SMILES	Pf Dd2 inh
Cc1ccc(Cl)cc1N1CCN(C(=O)C2CCN(S(=O)(=O)c3ccc4c(c3)oc(=O)n4C)CC2)CC1	i
CN(CC1CCOCC1)C(=O)Nc1ccc2c(c1)OCCO2	-17%
COc1ccc(-c2cc(CC3(NC4CCCCC4)COC3)no2)cc1	i
COCCOc1cc(=O)n2c(c1C(=O)NC1CCC1)CCOCC2	13%
NCCC(=O)N1Cc2ccccc2CC2(CCCCN2CC2CCNCC2)C1 (stereo not given)	18%
O=C(NCc1cccc2ccccc12)C1(c2ccc(Cl)cc2)CCOCC1	-2%
Cc1nc(-c2ccco2)cc([C@H]2CN3CC[C@H]2C[C@@H]3CNC(=O)c2cccs2)n1	8.9µM*
O=C(c1cccnc1OC1CCN(S(=O)(=O)Cc2ccccc2)C1)N1CCOCC1 (stereo not given)	-21%
COc1ccc(-c2nc(C)nc3c2CCN(Cc2ccnn2C)CC3)cc1	i
COc1cccc(S(=O)(=O)N2C[C@@H](Oc3cccnc3)C[C@@H]2C(=O)N2CCOCC2)c1	8%
Cc1cnc(C(=O)NC2C[C@H]3CC[C@@H](C2)N3C(=O)COc2ccc(Cl)cc2C)cn1 (stereo not given in full)	i
Oc1ccc(-c2nc(C3CC3)nc3c2CCN(Cc2ccccn2)CC3)cc1	i
CCOC(=O)c1ccccc1NC(=O)N(C(C)C)C1CCN(C(C)=O)CC1	-8%
CCNC(=O)NC[C@H]1C[C@@H]2CCN1C[C@@H]2c1cc(-c2ccc(OC)c(OC)c2)nc(C)n1	-20%
CC(=O)N1CCC(N[C@H]2C[C@@H](Cc3cc(CN4CCOCC4)on3)C2(C)C)CC1	5%[44.1 µM]
O=C(c1noc2c1CCCC2)N1CCOc2ccc(CN3CCN(c4ccccn4)CC3)cc2C1	-17%
COc1cc(NC(=O)NC(C)c2c(-n3cccc3)sc3c2CCCC3)cc(OC)c1OC (stereo not given)	-17%
COc1cc2c(cc1OCc1ccccc1)N(C(=O)c1c[nH]c3ccccc13)CC21CCN(C)CC1	2.5µM*
CN(CCC1CCOCC1)C(=O)c1cn(Cc2ccccc2F)nn1	-6%
CCC(=O)N1CCc2cc(Br)cc(S(=O)(=O)N3CCCC(C(=O)NCc4ccc(C)cc4)C3)c21 (stereo not given)	i
